Source: PubChem (several laboratories)
PolyA inhibitor: blocks polyadenylation in yeast reporter cells; S. cerevisiae SKY197-pL101 polyadenylation reporter, beta-gal luminescence; efflux-impaired pdr1/pdr3 knockout yeast; score 100 = 6 SD above DMSO; activity score, % at 12 µM; 0.02% of 300,000 active; AID 1875;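 active means lowest replicate activity score at least 50, where 100 means six control SD above control mean; inconclusive means lowest score under 50 but half or more replicates reach 50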;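 further: yeast exposed to compound for 9 h at 30 °C; higher score means more reporter readthrough which indicates perturbed polyadenylation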
JMJD2C inh: human JMJD2C demethylase inhibition | Q9H3R0 | GST-JMJD2C(1-420) H3K9me3 demethylation, DELFIA europium | inhibition, % at 2.35 µM | 0.069% of 330,000 active | AID 2099;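 active means more than half of a compound's replicate wells show inhibition beyond 50%, single wells judged on their own value; inconclusive means some, but no more than half, of replicates pass 50% inhibition; inactive means no replicate passes 50% inhibition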;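 further: signal counts dimethyl H3K9 product captured on neutravidin plate; 0% = median of DMSO wells and 100% = 0.3 times that DMSO median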
NALP1 inh: inhibitors of NALP1 inflammasome in yeast; S. cerevisiae NALP1/ASC/caspase-1 growth, X-gal OD620, 72 h; inhibition, % at 10 µM; 0.61% of 280,000 active; AID 2071; in the data active means inhibition mostly above about 24%, no sharp cut-off; inactive means mostly below about 32%
NALP3 yeast inh: inhibitors of NALP3 inflammasome in yeast; Yeast reconstituted NLRP3/ASC/caspase-1, beta-gal luminescence, 24 h; inhibition, % at 10 µM; 0.39% of 330,000 active; AID 2825;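 active means inhibition of 50% or more; inactive means inhibition below 50%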;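 further: plate controls were induced DMSO wells for no effect and uninduced yeast grown without galactose for full effect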
HDAC3 inhib: blocks human histone deacetylase 3; inhibition, % at 8.3 µM; recombinant HDAC3, fluorogenic peptide/trypsin coupled, fluorescence; O15379; 0.15% of 320,000 active; in the data active means inhibition above about 26%, passing the limit was not always enough; inconclusive means no clear call, values can overlap the other calls
Target sequence (O15379 whole entry, looked up): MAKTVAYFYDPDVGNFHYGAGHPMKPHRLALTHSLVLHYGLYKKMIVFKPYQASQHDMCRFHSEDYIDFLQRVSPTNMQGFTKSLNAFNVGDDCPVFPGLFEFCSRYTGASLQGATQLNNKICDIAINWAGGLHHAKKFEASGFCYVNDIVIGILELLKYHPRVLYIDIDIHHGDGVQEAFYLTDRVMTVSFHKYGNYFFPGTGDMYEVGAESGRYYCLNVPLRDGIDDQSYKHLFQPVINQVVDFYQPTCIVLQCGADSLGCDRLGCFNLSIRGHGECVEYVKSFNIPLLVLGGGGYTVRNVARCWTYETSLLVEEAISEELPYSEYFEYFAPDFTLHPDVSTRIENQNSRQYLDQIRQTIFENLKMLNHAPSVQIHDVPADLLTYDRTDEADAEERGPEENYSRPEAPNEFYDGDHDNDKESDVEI
Efflux pump inh: antifungal efflux pump inhibition, Nile Red retention | S. cerevisiae Candida pump triplex | inhibition, % at 10 µM | AID 485275 | 0.44% of 330,000 active;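 active means plate passing quality check with inhibition over a set limit, or well fluorescence over plate mean plus 4 SD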;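 further: Nile Red retained in pooled yeast measured as flow cytometry median fluorescence; 0% = buffer negative control and 100% = Enniatin B positive control; higher means more Nile Red kept so more efflux inhibition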
Cmpd fluor yeast: counter-screen for efflux pump inhibitors: compound fluorescence; shares compounds with Efflux pump inh; S. cerevisiae AD/pABC3, flow cytometry; fluorescence ratio to DMSO, % at 10 µM; 4% of 1,700 active;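 active means fluorescence ratio to DMSO above its plate's cutoff, the plate mean ratio plus 5 SD, cut at about 210% in these data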;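 further: unstained yeast with no Nile Red so the signal is compound autofluorescence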
Mdr1 pump inh: inhibitors of Candida albicans Mdr1 efflux pump. shares compounds with Efflux pump inh. S. cerevisiae AD/CaMDR1, Nile Red efflux, flow cytometry. inhibition, % at 10 µM. 1% of 1,700 active. AID 588518; in the data active means inhibition above about 26%;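 further: 0% = DMSO vehicle and 100% = reference inhibitor; higher means more Nile Red retained so more efflux inhibition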
CaCdr2 efflux inh: blocks the Candida albicans Cdr2 efflux pump in yeast; shares compounds with Efflux pump inh; 4% of 1,700 active; Nile Red retention ratio vs DMSO, % at 10 µM; S. cerevisiae AD/CaCDR2, Nile Red retention, flow cytometry; in the data active means Nile Red retention ratio vs DMSO above about 190%;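 further: higher ratio means more blocking of Cdr2 efflux of the dye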
CaCdr1 efflux inh: blocks the Candida albicans Cdr1 efflux pump in yeast. shares compounds with Efflux pump inh. S. cerevisiae AD/CaCDR1, Nile Red efflux, flow cytometry. inhibition, % at 10 µM. 1% of 1,700 active;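 active means inhibition above the screen-wide mean plus twice its standard deviation, cut at about 32% in these data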
* hit, by the source's call; ? = inconclusive; . = not tested or not shown. An excerpt weighted towards active compounds, which were near 1.5% of everything screened.

SMILES	PolyA inhibitor	JMJD2C inh	NALP1 inh	NALP3 yeast inh	HDAC3 inhib	Efflux pump inh	Cmpd fluor yeast	Mdr1 pump inh	CaCdr2 efflux inh	CaCdr1 efflux inh
CN(C(=O)CSc1ncccn1)C1CCS(=O)(=O)C1 (centres undefined)	0.1	-20.3	13.4	0.6	-7.8	5.3*	112.2	-0.2	116.6	0.0
Cc1ccc(C(=O)NCc2ccco2)cc1	-4.5	12.8	19.8	8.4	3.0	0.1	.	.	.	.
COc1cccc(N2CCN(c3ccc4nnc(CCC(=O)Nc5ccc(C)cn5)n4n3)CC2)c1	-15.6	16.8	3.9	11.6	-3.9	0.0	.	.	.	.
COc1ccc(-c2sc3ccccc3c2-c2ccc(OCCN(C)C)cc2)cc1	.	15.2	.	30.0	9.4	1.1	90.8	0.0	97.5	-0.1
CC1CC(C)CN(c2ncc3c(n2)CC(c2ccc(Cl)cc2)CC3=O)C1 (centres undefined)	18.4	-5.6	3.1	17.0	2.5	6.7*	111.1	0.2	112.2	0.1
S=c1[nH]nc(-c2cc(-c3ccccc3)n[nH]2)n1/N=C/C(Br)=C/c1ccccc1	20.7	7.7	-6.4	31.5	4.9	0.1	.	.	.	.
CCCC(=O)Nc1nc2ccc(C(=O)OCC)cc2s1	25.7	12.6	34.3	9.3	-1.8	0.2	.	.	.	.
Cc1cc2ccccc2n2c(SCC(=O)Nc3ccc(S(=O)(=O)N4CCC(C)CC4)cc3)nnc12	8.0	-3.2	14.4	2.7	-0.6	6.8*	95.5	-0.1	114.4	0.0
Cn1c(=O)c2c(SCC(=O)NCC3CCCO3)nc(-c3ccccc3Cl)nc2n(C)c1=O (centres undefined)	2.4	-6.3	0.6	16.7	-9.3	0.8*	81.2	-0.1	86.9	-0.1
CCO[C@@H]1OC(C(=O)Nc2ccccc2)=C[C@H](c2ccc(Br)cc2)[C@H]1CCCO	2.6	3.2	-2.8	10.2	13.3	0.8*	100.0	-0.2	120.6	0.1
Cc1c(CCOC(=O)C23CC4(C)CC(C)(CC(C)(C4)C2)C3)sc[n+]1CC(=O)c1ccccc1	-9.8	8.8	17.3	7.3	14.7	0.0	.	.	.	.
Cc1cc(Nc2ccc3c(c2)OCCO3)c2ccccc2n1	5.6	15.1	14.5	7.0	.	0.1	.	.	.	.
Cc1ccc(C(=O)Nc2nnc(S(=O)(=O)N3CCC(C)CC3)s2)cc1	-16.2	-3.0	18.0	3.4	-7.0	-0.3	.	.	.	.
CCOc1ccccc1NC(=O)c1ccc(S(=O)(=O)N(C)c2ccccc2)cc1	.	4.9	.	28.9	-4.4	-0.4	.	.	.	.
CCN(CC)S(=O)(=O)c1ccc(/C=C/C(=O)Nc2cccc(F)c2)cc1	5.8	1.5	27.0	8.3	4.7	-0.2	.	.	.	.
COc1ccc(-c2cc3nc4n(c(=O)c3s2)CCCCC4)cc1	-1.7	3.2	2.3	27.2	-166.1	0.0	.	.	.	.
COc1cccc(-c2sc3ccc(OC)cc3c2-c2ccc(OCCN3CCOCC3)cc2)c1	.	-5.0	.	-2.3	-5.4	69.7*	90.8	12.8	101.7	67.2*
O=c1[nH]c(N2CCCCC2)nc2ncn(Cc3ccccc3)c12	-1.2	5.5	7.8	-3.8	-5.4	0.1	.	.	.	.
Cc1ccc(S(=O)(=O)N2CCOC2CNC(=O)C(=O)NCc2ccccn2)cc1 (centres undefined)	21.4	-0.4	5.1	11.9	1.0	0.5	.	.	.	.
COC(=O)[C@H](Cc1ccccc1)NC(=O)c1cc(COc2c(F)cccc2F)on1	9.6	-12.9	18.6	5.5	2.6	0.1	92.1	0.0	106.3	-0.1
Cc1cccc(NC(=O)CC23CC4CC(C2)CC(n2nnc(C)n2)(C4)C3)c1	-8.9	-3.4	-12.0	6.0	8.5	0.9	.	.	.	.
Nc1nonc1-n1nnc(C(=O)N/N=C/c2c(Cl)cccc2Cl)c1CSC1=NCCS1	27.7	60.5	.	7.5	-3.0	0.0	80.1	0.0	89.0	-0.2
Cc1ccc(NC(=S)NN(C)c2nc(C)cnc2C)cc1	18.9	-1.9	15.3	-10.9	7.6	9.6*	88.9	-0.2	107.8	0.2
CN(CC(=O)N1CCN(Cc2ccccc2)CC1)C(=O)Cc1cccc2ccccc12	.	5.1	.	9.1	5.7	0.3	.	.	.	.
C=CC[C@@H](CC(=O)N(CCO)Cc1ccccc1)C(=O)N[C@H](C)COC(=O)[C@@H](CC=C)Cc1ccc(F)cc1	.	4.0	.	0.9	8.3	0.0	.	.	.	.
SMILES	PolyA inhibitor	JMJD2C inh	NALP1 inh	NALP3 yeast inh	HDAC3 inhib	Efflux pump inh	Cmpd fluor yeast	Mdr1 pump inh	CaCdr2 efflux inh	CaCdr1 efflux inh
CCCOc1ccc(-c2c(C(=O)N/N=C/c3ccccc3)nnn2-c2nonc2N)cc1	-3.4	-2.5	.	9.6	5.2	0.1	112.7	0.0	100.7	-0.1
COc1ccc(S(=O)(=O)N2CCOC2CNC(=O)C(=O)NCc2ccc3c(c2)OCO3)cc1 (centres undefined)	0.0	-1.3	6.1	6.5	1.6	-0.1	97.8	-0.2	102.2	-0.1
O=[N+]([O-])c1ccc(NCc2ccccc2)nc1	-2.5	-7.9	39.8	11.3	-4.3	37.8*	83.3	0.2	99.6	-0.4
O=C1C(Cc2ccccc2)Nc2ncnc(N3CCN(c4ccccc4)CC3)c2N1Cc1ccc(Cl)cc1 (centres undefined)	-19.4	-4.8	.	16.9	5.4	103.9*	104.5	108.6*	100.7	88.6*
COc1ccc(CC(=O)O/N=C(\N)c2ccc(OC)cc2)cc1	26.1	6.2	.	5.6	4.4	-0.1	113.2	0.0	112.3	0.1
O=C(CSc1nnc(-c2ccncc2)n1CC1CCCO1)Nc1ccccc1Cl (centres undefined)	-0.4	-13.8	-19.2	-14.4	-1.7	0.5*	99.0	0.0	107.2	-0.1
COc1cccc(C(=O)/C=C/c2ccc(OCC#N)c(OC)c2)c1	-13.0	20.7	15.5	11.8	.	0.1	.	.	.	.
